The text below walks through data of ChEMBL document CHEMBL3988442, “University of Dundee, Small-Polar-MMV Screening Library” (2021).

What all share (parameters): scale not given: direction of the effect not stated beside the values
For assay [1], the target named is Protein translocase subunit SecA (Escherichia coli (strain K12)) (UniProt P10408). Nature of the assay: Assay to Identify E. coli SecA ATPase Inhibitors. Type of assay: functional. As to conditions: 30 µM.
Assay [2] concerns the target T1, Ubiquitin-activating enzyme e1, putative (Leishmania donovani (strain BPK282A1)) (UniProt E9BSI1).
T1 sequence (whole entry): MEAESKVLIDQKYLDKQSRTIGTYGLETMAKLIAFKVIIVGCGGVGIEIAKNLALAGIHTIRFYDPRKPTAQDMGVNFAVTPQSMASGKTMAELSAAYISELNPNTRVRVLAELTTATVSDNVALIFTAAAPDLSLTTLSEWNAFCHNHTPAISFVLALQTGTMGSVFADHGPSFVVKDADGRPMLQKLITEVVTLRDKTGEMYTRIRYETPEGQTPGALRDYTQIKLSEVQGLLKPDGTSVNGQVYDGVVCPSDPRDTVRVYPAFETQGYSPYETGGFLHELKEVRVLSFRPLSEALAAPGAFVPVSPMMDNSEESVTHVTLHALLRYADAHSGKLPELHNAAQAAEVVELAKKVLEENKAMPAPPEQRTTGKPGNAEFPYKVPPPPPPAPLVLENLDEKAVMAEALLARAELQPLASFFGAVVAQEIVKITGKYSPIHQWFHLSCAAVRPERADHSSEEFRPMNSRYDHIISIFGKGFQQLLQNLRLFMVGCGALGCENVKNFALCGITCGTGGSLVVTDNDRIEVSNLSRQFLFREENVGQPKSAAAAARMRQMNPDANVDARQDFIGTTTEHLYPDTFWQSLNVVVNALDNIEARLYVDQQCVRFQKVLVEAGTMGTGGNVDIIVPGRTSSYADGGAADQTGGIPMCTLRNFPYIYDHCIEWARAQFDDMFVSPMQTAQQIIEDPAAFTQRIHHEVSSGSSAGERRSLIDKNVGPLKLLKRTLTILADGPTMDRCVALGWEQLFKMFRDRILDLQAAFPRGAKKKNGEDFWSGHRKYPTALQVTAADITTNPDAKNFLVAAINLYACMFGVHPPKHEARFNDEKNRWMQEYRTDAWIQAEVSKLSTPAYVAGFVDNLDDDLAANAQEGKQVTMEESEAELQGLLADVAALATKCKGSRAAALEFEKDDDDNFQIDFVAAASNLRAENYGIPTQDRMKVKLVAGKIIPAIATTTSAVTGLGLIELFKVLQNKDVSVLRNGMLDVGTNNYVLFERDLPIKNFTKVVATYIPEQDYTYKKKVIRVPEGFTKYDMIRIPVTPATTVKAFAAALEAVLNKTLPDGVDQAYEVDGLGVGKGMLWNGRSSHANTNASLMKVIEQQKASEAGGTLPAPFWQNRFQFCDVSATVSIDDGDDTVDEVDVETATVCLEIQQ
As to the kind of experiment: Leishmania donovani Ubiquitin Activating Enzyme (LdE1). In kind it is functional. As to conditions: 30 µM.

Assay [3] has as its target AMP-activated protein kinase, AMPK (Homo sapiens) (UniProt P54646+O43741+P54619+Q9UGJ0+Q9Y478+Q13131+Q9UGI9). As to the kind of experiment: AMP-dependent Kinase enzyme assay. An in vitro enzyme assay that detects ADP turnover that is directly proportional to AMPK activity. This uses naive AMPK that is activated during the assay with MK-8722. In kind it is functional. The settings on record: 30 µM.

The target of assay [4] is Sialic acid-binding Ig-like lectin 9 (Homo sapiens) (UniProt Q9Y336). As to the kind of experiment: Hs-Siglec9 ALPHAscreen SOP 20170721. The settings on record: 10 µM.
A further assay concerns Trypanosoma cruzi. As to the kind of experiment: Trypanosoma cruzi phosphomannomutase and mannose-1-phosphate guanylyltransferase assay. Type of assay: functional. The settings on record: 10 µM.
Assay [5] deals with T2, Arginase-2, mitochondrial (Homo sapiens) (UniProt P78540).
T2 sequence (whole entry): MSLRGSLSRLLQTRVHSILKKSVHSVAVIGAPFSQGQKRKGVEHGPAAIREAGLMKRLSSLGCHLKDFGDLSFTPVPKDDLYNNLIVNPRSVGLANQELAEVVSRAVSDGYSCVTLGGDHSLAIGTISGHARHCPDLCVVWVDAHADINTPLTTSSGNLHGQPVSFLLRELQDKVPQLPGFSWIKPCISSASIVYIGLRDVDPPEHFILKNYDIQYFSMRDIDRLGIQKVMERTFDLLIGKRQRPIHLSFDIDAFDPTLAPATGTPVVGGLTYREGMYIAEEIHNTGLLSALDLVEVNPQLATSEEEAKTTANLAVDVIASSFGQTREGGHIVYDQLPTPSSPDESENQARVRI
Nature of the assay: in vitro enzyme assay to detect the production of urea directly proportional to the activity of Arginase II. Also: in the data most compounds retested in dose-response had high values. Type of assay: functional. As to conditions: 33.3 µM.

In assay [6] the target is T3, Proteasome subunit beta (Trypanosoma cruzi) (UniProt O96673).
T3 sequence (whole entry): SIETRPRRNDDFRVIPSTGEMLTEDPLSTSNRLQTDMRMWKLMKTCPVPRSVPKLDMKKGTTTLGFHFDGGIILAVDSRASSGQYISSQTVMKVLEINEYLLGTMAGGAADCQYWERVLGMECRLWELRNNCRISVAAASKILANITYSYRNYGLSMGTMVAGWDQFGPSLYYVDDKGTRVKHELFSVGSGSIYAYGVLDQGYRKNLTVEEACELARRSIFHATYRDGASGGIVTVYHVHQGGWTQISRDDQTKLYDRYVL
Nature of the assay: Trypanosoma cruzi proteasome chymotrypsin-like activity (TcProtChymo) assay. Also: in the data most compounds retested in dose-response had high values. In kind it is functional. As to conditions: 9.37 µM.

The species entered for the next assay is Homo sapiens. Nature of the assay: To identify inhibition of the IFN signalling (Jak-Stat) pathway via expression of an eGFP reporter gene under the control of an IFN-stimulated response element (ISRE) containing MxA promoter. In kind it is functional. As to conditions: 30 µM.
Assay [7] deals with T4, Tyrosyl-tRNA synthetase, putative (Trypanosoma cruzi (strain CL Brener)) (UniProt Q4DSP6).
T4 sequence (whole entry): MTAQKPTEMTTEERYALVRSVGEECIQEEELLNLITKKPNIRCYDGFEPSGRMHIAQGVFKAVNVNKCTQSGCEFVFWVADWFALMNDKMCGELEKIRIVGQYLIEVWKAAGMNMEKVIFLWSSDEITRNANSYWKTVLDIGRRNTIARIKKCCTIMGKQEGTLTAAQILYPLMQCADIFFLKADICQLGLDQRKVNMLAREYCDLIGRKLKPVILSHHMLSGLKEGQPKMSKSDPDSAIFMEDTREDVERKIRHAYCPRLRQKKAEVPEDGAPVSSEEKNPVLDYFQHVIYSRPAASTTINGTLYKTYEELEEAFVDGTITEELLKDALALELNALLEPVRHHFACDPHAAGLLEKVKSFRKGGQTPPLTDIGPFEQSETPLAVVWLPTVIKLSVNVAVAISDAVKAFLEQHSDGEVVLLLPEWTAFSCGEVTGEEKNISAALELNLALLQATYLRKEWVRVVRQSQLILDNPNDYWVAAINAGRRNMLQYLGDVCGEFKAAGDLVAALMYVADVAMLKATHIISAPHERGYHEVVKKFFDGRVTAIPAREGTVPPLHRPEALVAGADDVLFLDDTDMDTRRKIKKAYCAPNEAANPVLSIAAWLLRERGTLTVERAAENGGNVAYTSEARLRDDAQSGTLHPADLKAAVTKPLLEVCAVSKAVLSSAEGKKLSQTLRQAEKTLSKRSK
As to the kind of experiment: Trypanosoma cruzi tyrosyl tRNA synthetase (TcYRS) _High Tyrosine SOP. Also: in the data most compounds retested in dose-response had high values. In kind it is functional. The settings on record: 30 µM.

Assay [8] deals with T4, Tyrosyl-tRNA synthetase, putative (Trypanosoma cruzi (strain CL Brener)). Nature of the assay: Trypanosoma cruzi tyrosyl tRNA synthetase (TcYRS) SOP. In kind it is functional. The settings on record: 30 µM.
In assay [9] the target is Chromo domain-containing protein 1 (Saccharomyces cerevisiae (strain ATCC 204508 / S288c) (Baker's yeast)) (UniProt P32657). As to the kind of experiment: ScCHD-1 Enzyme Inhibition Assay. Also: in the data most compounds retested in dose-response had high values. In kind it is functional. The settings on record: 30 µM.

SMILES strings stand for the structures. For some assays here: Entries with a potency or affinity are not part of this list.

Chromo domain-containing protein 1 (Saccharomyces cerevisiae (strain ATCC 204508 / S288c) (Baker's yeast)), sequence (P32657 whole entry, the tested form may be a part): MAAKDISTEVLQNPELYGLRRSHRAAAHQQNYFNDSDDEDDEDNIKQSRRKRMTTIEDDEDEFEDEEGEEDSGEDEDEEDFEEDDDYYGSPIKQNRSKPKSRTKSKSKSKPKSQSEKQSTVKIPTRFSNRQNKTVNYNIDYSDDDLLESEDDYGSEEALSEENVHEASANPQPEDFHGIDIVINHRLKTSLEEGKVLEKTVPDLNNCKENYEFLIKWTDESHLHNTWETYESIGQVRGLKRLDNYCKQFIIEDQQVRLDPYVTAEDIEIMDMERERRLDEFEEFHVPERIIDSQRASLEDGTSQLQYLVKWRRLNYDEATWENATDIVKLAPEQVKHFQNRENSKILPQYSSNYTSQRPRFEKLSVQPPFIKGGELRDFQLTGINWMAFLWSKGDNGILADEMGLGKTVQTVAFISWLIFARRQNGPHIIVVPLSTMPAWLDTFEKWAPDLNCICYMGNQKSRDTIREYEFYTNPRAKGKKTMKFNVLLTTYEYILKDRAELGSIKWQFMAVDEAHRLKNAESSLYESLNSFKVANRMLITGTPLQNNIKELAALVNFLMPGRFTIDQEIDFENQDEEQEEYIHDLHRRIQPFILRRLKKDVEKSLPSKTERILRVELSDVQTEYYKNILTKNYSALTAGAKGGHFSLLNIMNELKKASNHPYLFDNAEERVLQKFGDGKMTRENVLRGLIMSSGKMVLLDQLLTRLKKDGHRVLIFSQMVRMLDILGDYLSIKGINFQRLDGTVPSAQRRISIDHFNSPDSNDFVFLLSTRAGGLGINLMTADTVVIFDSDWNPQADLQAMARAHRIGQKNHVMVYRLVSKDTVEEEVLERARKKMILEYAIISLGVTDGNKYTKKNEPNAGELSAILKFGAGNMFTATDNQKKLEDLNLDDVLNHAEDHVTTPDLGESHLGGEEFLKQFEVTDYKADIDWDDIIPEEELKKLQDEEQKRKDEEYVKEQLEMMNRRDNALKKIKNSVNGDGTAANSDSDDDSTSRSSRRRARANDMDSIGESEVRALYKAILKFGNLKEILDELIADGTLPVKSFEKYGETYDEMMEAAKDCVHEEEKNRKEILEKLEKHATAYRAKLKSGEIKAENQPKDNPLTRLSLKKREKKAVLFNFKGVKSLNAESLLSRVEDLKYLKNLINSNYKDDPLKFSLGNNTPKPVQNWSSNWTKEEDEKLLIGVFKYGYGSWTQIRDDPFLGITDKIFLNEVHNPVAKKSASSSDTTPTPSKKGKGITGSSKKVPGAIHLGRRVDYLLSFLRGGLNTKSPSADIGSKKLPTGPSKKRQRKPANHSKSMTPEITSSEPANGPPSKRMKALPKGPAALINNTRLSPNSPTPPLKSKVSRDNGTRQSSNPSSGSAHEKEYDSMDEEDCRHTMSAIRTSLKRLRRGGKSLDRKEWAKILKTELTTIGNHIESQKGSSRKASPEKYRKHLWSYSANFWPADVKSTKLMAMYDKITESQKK
Sialic acid-binding Ig-like lectin 9 (Homo sapiens), sequence (Q9Y336 whole entry): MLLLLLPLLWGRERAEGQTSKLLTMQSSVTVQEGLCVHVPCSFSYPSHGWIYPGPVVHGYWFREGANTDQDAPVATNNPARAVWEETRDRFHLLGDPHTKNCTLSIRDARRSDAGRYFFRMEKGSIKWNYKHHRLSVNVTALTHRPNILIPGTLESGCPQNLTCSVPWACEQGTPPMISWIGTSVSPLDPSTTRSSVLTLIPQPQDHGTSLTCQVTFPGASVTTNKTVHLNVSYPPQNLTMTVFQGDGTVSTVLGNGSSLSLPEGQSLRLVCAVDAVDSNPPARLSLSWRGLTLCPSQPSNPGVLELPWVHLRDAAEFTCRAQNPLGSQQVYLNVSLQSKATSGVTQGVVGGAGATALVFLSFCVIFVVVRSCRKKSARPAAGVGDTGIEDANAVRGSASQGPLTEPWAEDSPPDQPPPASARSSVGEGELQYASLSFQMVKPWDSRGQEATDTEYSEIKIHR
Protein translocase subunit SecA (Escherichia coli (strain K12)), sequence (P10408 whole entry): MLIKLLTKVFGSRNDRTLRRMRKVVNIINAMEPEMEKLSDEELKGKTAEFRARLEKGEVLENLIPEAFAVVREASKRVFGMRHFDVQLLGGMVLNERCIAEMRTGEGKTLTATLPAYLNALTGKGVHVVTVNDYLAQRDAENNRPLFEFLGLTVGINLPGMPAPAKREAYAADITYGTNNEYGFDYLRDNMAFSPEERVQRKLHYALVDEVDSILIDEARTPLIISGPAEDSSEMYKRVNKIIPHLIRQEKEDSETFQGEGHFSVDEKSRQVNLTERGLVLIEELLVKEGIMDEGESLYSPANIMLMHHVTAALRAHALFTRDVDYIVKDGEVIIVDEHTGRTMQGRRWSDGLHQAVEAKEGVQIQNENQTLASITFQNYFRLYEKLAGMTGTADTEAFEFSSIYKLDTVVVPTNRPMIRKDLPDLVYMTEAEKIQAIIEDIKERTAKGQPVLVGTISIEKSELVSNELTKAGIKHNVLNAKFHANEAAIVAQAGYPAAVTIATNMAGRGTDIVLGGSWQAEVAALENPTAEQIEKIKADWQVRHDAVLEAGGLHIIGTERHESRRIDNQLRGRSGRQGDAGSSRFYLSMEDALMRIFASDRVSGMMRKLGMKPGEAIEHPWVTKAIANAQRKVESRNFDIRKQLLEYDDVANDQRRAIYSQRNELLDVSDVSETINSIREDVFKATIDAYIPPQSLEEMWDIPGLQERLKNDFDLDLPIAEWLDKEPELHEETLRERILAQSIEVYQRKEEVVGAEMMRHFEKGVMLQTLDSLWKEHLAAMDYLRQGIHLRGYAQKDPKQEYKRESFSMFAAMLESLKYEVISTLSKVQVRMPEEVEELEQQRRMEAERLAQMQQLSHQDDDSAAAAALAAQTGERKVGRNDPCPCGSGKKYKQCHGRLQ

In the case of `CCc1ccc(C(=O)NC2CCN(c3cnn(C)c3)C2=O)o1` (stereo not given), the Percent Effect in assay [1] was -6.02%; in assay [2], 2.7%; in assay [3], -5.86%; in assay [4], 6.69%; with Trypanosoma cruzi, 8.11%; in assay [5], -0.744%. Also, the Percent Effect is 8.84% in [6]; -0.708% in the assay listed under Homo sapiens; 3.23% in assay [7]; 11.1% in assay [8]; -7.33% in assay [9].
On to `O=C(c1cccs1)N1CCC(Cn2nc(-c3ccco3)ccc2=O)CC1`, for which the Percent Effect in assay [1] is 0.0559%; in assay [2] it was 6.76%; in assay [3] it was 15.8%; in assay [4], 0.867%; in the assay with Trypanosoma cruzi it was -6.92%; in [5] it was 3.02%. In addition, the Percent Effect in [6] was 26.8%; in the assay listed under Homo sapiens, 13.6%; in [7], 10.8%; in assay [8], 14.3%; in assay [9] it was 1.29%.
Consider `CCOc1cc(C)nc(N2CCN(C(=O)c3ccnn3C)CC2)n1`, for which the Percent Effect was -1.84% in assay [1]; 5.41% in assay [2]; -0.273% in assay [3]; 4.02% in [4]; 3.62% with Trypanosoma cruzi; -3.51% in assay [5]. The Percent Effect in assay [6] was 4.67%; in the assay listed under Homo sapiens, 2.75%; in assay [7], 3.96%; in assay [8] it was 18.3%; in assay [9], -3.83%.
With `Cc1ccc(C2CCCN2Cc2nc3c(cnn3C)c(=O)[nH]2)cc1C` (stereo not given), the Percent Effect is -4.42% in [1]; 27.9% in assay [2]; -6.55% in [3]; -1.46% in assay [4]; 5.19% in the assay on Trypanosoma cruzi; -1.52% in assay [5]. Also, the Percent Effect in assay [6] was 13.8%; in the assay listed under Homo sapiens, 4.19%; in [7] it was 7.39%; in assay [8] it was 24.1%; in assay [9], -5.15%.
As for `Cc1nc(C)n(C2CCCN(C(=O)CCCOc3ccccc3)C2)n1` (stereo not given), the Percent Effect in [1] is -1.32%; in assay [2], 0%; in assay [3] it was 6.84%; in [4], 4.93%; with Trypanosoma cruzi, 1.5%; in [5] it was -2.85%. Moreover, the Percent Effect is -1.18% in assay [6]; -22.8% in the assay listed under Homo sapiens; 2.91% in assay [7]; 9.76% in [8]; -5.8% in assay [9].
In the case of `CCN1CC2(CCC1=O)CCN(C(=O)c1ccc(Cl)cc1O)CC2`, the Percent Effect in [1] is 0.161%; in assay [2], 12.5%; in [3], -4.82%; in assay [4] it was 5.1%; with Trypanosoma cruzi it was 4.37%; in [5], 25.6%. The Percent Effect in [6] was 4.56%; in the assay filed under Homo sapiens, 19.3%; in [7], 4.21%; in assay [8], 15.4%; in assay [9], -5.87%.
On to `Cc1ccc(C(=O)N2CCc3c(CNS(C)(=O)=O)cncc3C2)o1`, for which the Percent Effect is 3.13% in assay [1]; 2.67% in [2]; 5.83% in [3]; 1.5% in assay [4]; -6.37% in the assay with Trypanosoma cruzi; -55% in assay [5]. The Percent Effect is 8.72% in assay [6]; 4.16% in the assay listed under Homo sapiens; 3.12% in assay [7]; 5% in assay [8]; -7.04% in assay [9].
Regarding `Cc1ncc(C(=O)N2C[C@H]3CC[C@@H]2CN(S(=O)(=O)N(C)C)C3)c(C)n1`, the Percent Effect in assay [1] was -2.89%; in assay [2], 16%; in assay [3] it was -1.8%; in [4], 16.2%; with Trypanosoma cruzi it was 2.82%; in assay [5] it was 27.6%. In addition, the Percent Effect in assay [6] is 17.3%; in the assay listed under Homo sapiens, 1.16%; in assay [7], 7.1%; in assay [8] it was 16.1%; in assay [9], -6.2%.
With `CCc1c(C(=O)NCC(=O)OCC2CC2)cnn1-c1ccc(C)cc1`, the Percent Effect in assay [1] is -5.86%; in assay [2], 22.8%; in assay [3], 2.14%; in assay [4], -2.84%; in the assay on Trypanosoma cruzi, 9.54%; in assay [5], 0.38%. Further, the Percent Effect in assay [6] was 10.7%; in the assay filed under Homo sapiens it was 29%; in [7] it was 6.4%; in [8] it was 24.1%; in [9] it was -9.54%.
In the case of `O=C(CCc1nccs1)N1CCN(c2cccnn2)CC1`, the Percent Effect was -4.08% in assay [1]; 10.4% in assay [2]; 4.08% in [3]; 3.62% in [4]; 2.84% with Trypanosoma cruzi; -0.21% in [5]. Also, the Percent Effect in [6] was -0.404%; in the assay filed under Homo sapiens, 13.5%; in assay [7] it was 5.71%; in assay [8], 9.41%; in [9], -12.4%.
